Bioassay records as filed in PubChem.
RGS8-Gao – RGS8-Galphao binding modulators, primary screen, biochemical, multiplexed bead flow cytometry | Guanine nucleotide-binding protein G(o) subunit alpha (Homo sapiens), P09471 | actives lie on both sides | response (percent of control binding), % at 10 µM | hit rate 0.34% among 220,000; in the data active means response below about 60% or above about 140%; inactive means in between;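 further: Galphao activated as the GDP aluminium fluoride complex binding bead-coupled RGS8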
Target sequence (P09471 whole entry, looked up): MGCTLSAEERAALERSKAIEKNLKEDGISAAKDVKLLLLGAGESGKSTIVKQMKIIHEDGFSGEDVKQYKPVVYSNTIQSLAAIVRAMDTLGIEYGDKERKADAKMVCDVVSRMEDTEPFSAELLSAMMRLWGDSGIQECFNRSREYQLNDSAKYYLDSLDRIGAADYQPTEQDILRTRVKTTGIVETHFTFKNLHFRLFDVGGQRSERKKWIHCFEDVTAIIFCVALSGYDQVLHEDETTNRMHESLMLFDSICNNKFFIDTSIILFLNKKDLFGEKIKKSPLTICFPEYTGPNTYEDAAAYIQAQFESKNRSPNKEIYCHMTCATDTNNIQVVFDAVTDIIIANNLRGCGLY
RGS7-Gao reg – RGS7-Galphao binding modulators, primary screen, biochemical, multiplexed bead flow cytometry; Guanine nucleotide-binding protein G(o) subunit alpha (Homo sapiens), P09471; actives lie on both sides; binding response (% of control), % at 10 µM; hit rate 0.35% among 220,000; in the data active means binding response below about 49% or above about 150%; inconclusive means no clear call, values can overlap the other calls; inactive means in between;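 further: fluorescent Galphao held in activated GDP-AlF4 state binding bead-coupled RGS7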
RGS4-Gao reg – modulators of RGS4 binding to Galphao, primary screen, biochemical, multiplexed bead flow cytometry; hit rate 0.33% among 220,000; binding response (% of control), % at 10 µM; Guanine nucleotide-binding protein G(o) subunit alpha (Homo sapiens), P09471; actives lie on both sides; in the data active means binding response below about 49% or above about 150%; inactive means in between;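 further: fluorescent Galphao activated with aluminum fluoride binding bead-coupled RGS4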
Avidin fluor – green autofluorescence of compounds with avidin beads – biophysical, 488/530 nm, flow cytometry, artefact control, profiling panel; AID 1775, 2009; hit rate 0.38% among 220,000; compound fluorescence 488/530 nm; hits give high values; fluorescence (KMESF) at 10 µM; in the data active means fluorescence above about 47
RGS16-Gao – modulators of RGS16 binding to Galphao, primary screen, biochemical, human proteins, multiplexed bead flow cytometry; Regulator of G-protein signaling 16 (Homo sapiens) + Guanine nucleotide-binding protein …; bead-based flow cytometry RGS16-Galphao binding, fluorescence; actives lie on both sides; binding response (% of control), % at 10 µM; hit rate 0.38% among 220,000; AID 1441, 2008;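 further: Galphao activated by GDP with aluminum fluoride before binding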
GSH bead fluor – compound fluorescence on glutathione beads, profiling panel, artefact control, biophysical, 488/530 nm, flow cytometry; GSH beads flow cytometry, compound fluorescence 488/530 nm; hits give high values; fluorescence (KMESF) at 10 µM; hit rate 0.25% among 190,000; AID 1776, 2009; in the data active means fluorescence above about 89;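 further: glutathione beads carrying GST-tagged Bcl family fusion proteins plus one bare bead set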
RGS4-Gao HTS – modulators of RGS–Galpha-o binding, primary screen, biochemical, multiplexed beads, flow cytometry, RGS4/7/8/16/19. shares compounds with RGS16-Gao. multiplexed bead flow cytometry. RGS4–Galpha-o binding response, % at 10 µM. hit rate 99% among 1,600. AID 1504, 2009;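 further: fluorescently labeled Galpha-o bound to GDP with aluminium fluoride binding biotinylated RGS beads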
Target sequence (P09471 whole entry, looked up): as above
Target sequence (P49798 whole entry, looked up): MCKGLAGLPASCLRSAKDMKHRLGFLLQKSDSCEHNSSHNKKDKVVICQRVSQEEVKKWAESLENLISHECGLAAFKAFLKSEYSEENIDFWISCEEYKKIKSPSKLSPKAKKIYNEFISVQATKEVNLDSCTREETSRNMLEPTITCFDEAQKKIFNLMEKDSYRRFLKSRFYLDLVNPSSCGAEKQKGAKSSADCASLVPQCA
Avidin counter – disruption of biotin probe capture by avidin, counter-screen for RGS protein interaction modulators, biochemical, flow cytometry, bead-based; shares compounds with RGS16-Gao; inhibition, % at 10 µM; streptavidin beads, fluorescein-biotin binding; AID 1783, 2009; 1,700 tested, under 10 active;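 active means inhibition above 50%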;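 further: median green fluorescence of gated singlet beads compared with DMSO control wells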
RGS8-Gao confirm – RGS8-Galphao binding modulators, confirmation, biochemical, multiplexed bead flow cytometry, single concentration; hit rate 3% among 1,700; shares compounds with RGS16-Gao; bead-based flow cytometry RGS8-Galphao binding, fluorescence; actives lie on both sides; AID 1836, 2009; binding response (% of control), % at 10 µM; in the data active means binding response below about 72% or above about 130%; inactive means in between;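 further: Galphao activated as GDP AlF4 complex before binding bead RGS8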
RGS7-Gao single – RGS7-Galphao binding modulators, confirmation, biochemical, multiplexed bead flow cytometry, single concentration. shares compounds with RGS16-Gao. bead-based flow cytometry RGS7-Galphao binding; actives lie on both sides. response (percent of control binding), % at 10 µM. hit rate 7.8% among 1,700; in the data active means response below about 75% or above about 130%; inactive means in between;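 further: fluorescent Galphao activated with GDP and aluminum fluoride binding bead-coupled RGS7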
RGS16-Gao conf – modulators of RGS16-Galphao protein binding, confirmation, biochemical, single concentration, multiplexed bead flow cytometry | hit rate 4% among 1,700 | response (% of control binding), % at 10 µM | shares compounds with RGS16-Gao | bead-based flow cytometry; actives lie on both sides; in the data active means response below about 74% or above about 130%; inactive means in between;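 further: Galphao activated as the GDP aluminium fluoride complex binding bead-coupled RGS16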
RGS4-Gao single – modulators of RGS4-Galphao protein binding, confirmation, biochemical, single concentration, multiplexed bead flow cytometry; binding response (% of control), % at 10 µM; AID 1840, 2009; hit rate 4% among 1,700; actives lie on both sides; shares compounds with RGS16-Gao; in the data active means binding response below about 74% or above about 130%; inactive means in between
RGS19-Gao conf – regulators of RGS19-Galphao binding, confirmation, biochemical, single point, multiplexed bead flow cytometry; shares compounds with RGS16-Gao; bead-based flow cytometry RGS19-Galphao binding; actives lie on both sides; response (percent of control binding), % at 10 µM; hit rate 5% among 1,700; in the data active means response below about 50% or above about 160%; inactive means in between
Numbers stand for hits; i = inactive; ? = inconclusive; nt = not tested or not shown; [ ] = another dose, or the depositor's remark. Compounds with a hit are over-represented: about 1.2% of the library has one in this group of screens. Unless noted, how the calls were made is not given here.

SMILES	RGS8-Gao	RGS7-Gao reg	RGS4-Gao reg	Avidin fluor	RGS16-Gao	GSH bead fluor	Avidin counter	RGS8-Gao confirm	RGS7-Gao single	RGS16-Gao conf	RGS4-Gao single	RGS19-Gao conf	others
Cc1cc(-n2c(=O)c(C#N)cc3c(=O)n4ccccc4nc32)no1	i	i	i	i	-3.0	i	nt	nt	nt	nt	nt	nt	RGS4-Gao HTS=89
Oc1ccc(Nc2nc3ccccc3nc2Nc2ccc(O)cc2)cc1	i	161.0[activator]	165.0[activator]	80	i	i	i	i	i	i	i	i
CCO[C@@H]1OC(C(=O)N2CCCCCCC2)=C[C@H](c2ccc3c(c2)OCO3)[C@H]1CCCO	i	i	i	i	i	i	nt	nt	nt	nt	nt	nt
CC1Oc2ccccc2N(CC(=O)NCc2ccccc2)C1=O (stereo not drawn)	i	i	i	i	i	i	nt	nt	nt	nt	nt	nt
CCCc1nc2ccc(NC(=O)NCCC(=O)OCC)cc2c(=O)n1Cc1ccc(Cl)cc1	i	i	i	i	8.6	i	i	i	i	i	i	i	RGS4-Gao HTS=88.5
COc1ccccc1NS(=O)(=O)c1cc(Cl)ccc1OC	144[activator]	i	i	i	i	i	i	i	i	i	i	i	RGS4-Gao HTS=125
COc1ccc(/C=C/C(=O)OCC(=O)NCCC2=CCCCC2)cc1S(=O)(=O)N1CCOCC1	i	?	i	i	i	i	nt	nt	nt	nt	nt	nt
CCOC(=O)C1CCN(C(=O)Nc2ccc(OC(F)(F)F)cc2)CC1	i	?	i	i	i	nt	nt	nt	nt	nt	nt	nt
COc1ccc(C(=S)N2CCOCC2)cc1OC(=O)c1cc([N+](=O)[O-])c(C)c([N+](=O)[O-])c1	i	i	i	i	i	i	nt	nt	nt	nt	nt	nt
COc1ccc2nc(SCC(=O)Nc3ccccc3C#N)[nH]c2c1	i	i	i	i	i	i	nt	nt	nt	nt	nt	nt
O=C1CCCC2=C1C(c1cccs1)n1ncnc1N2 (stereo not drawn)	i	163[activator]	202[activator]	80	i	i	i	i	61	72	74	40
Cc1nc2ccccc2nc(C)c1=NO	i	i	i	i	i	i	nt	nt	nt	nt	nt	nt
C/C=C(\C)CN1CCCC(CO)(Cc2ccccc2)C1 (stereo not drawn)	i	i	i	i	i	i	nt	nt	nt	nt	nt	nt
CC(NCc1ccccc1)c1ccccc1O (stereo not drawn)	i	?	i	i	i	nt	nt	nt	nt	nt	nt	nt
Cc1onc(-c2ccccc2)c1CNS(=O)(=O)c1cccc(Cl)c1	i	?	152.5[activator]	i	i	nt	i	i	i	i	i	i
COCCN1C(=O)c2ccccc2C(C(=O)NCCN(C)C)C1c1ccc(F)cc1 (stereo not drawn)	i	i	i	i	i	i	nt	nt	nt	nt	nt	nt
COc1ccc(-n2c(C)c([N+](=O)[O-])c3ccc(O)c(CN4CCCCC4)c32)cc1	i	i	25.0	i	i	i	i	i	i	i	i	i
Cc1ccc(C)c(NC(=O)c2ccccc2NS(=O)(=O)c2cc([N+](=O)[O-])ccc2C)c1	i	i	i	i	188[activator]	i	nt	nt	nt	nt	nt	nt	RGS4-Gao HTS=104
OC12CCCCC1C(c1ccc3c(c1)OCO3)N(Cc1ccccc1F)CC2 (stereo not drawn)	i	158[activator]	i	130	i	i	i	i	i	i	i	i	RGS4-Gao HTS=113
CC/C(=N/O)c1cnnc(SC)n1	i	i	i	i	16	i	i	i	i	i	i	i	RGS4-Gao HTS=95
Cc1ccc(S(=O)(=O)NCc2ccc(C(=O)NCCCN3CCC(Cc4ccccc4)CC3)cc2)cc1	i	?	i	i	i	i	nt	nt	nt	nt	nt	nt
NS(=O)(=O)c1cc(C(=O)OCC(=O)NC2CC2)ccc1Cl	i	i	i	i	i	i	nt	nt	nt	nt	nt	nt
COc1ccc(-c2cc(-c3n[nH]c(=S)n3-c3ccccc3OC)[nH]n2)cc1	i	i	i	i	i	i	nt	nt	nt	nt	nt	nt
COC(=O)c1ccccc1OCCCCN1CC(C)OC(C)C1 (stereo not drawn)	i	254[activator]	i	173	i	i	i	i	59	i	70	46	RGS4-Gao HTS=113
COc1cc(/C=N/N(C)c2ccccc2)ccc1O	i	i	i	i	i	i	nt	nt	nt	nt	nt	nt
SMILES	RGS8-Gao	RGS7-Gao reg	RGS4-Gao reg	Avidin fluor	RGS16-Gao	GSH bead fluor	Avidin counter	RGS8-Gao confirm	RGS7-Gao single	RGS16-Gao conf	RGS4-Gao single	RGS19-Gao conf	others
CC(=O)C1=NN(c2ccccc2)C2(S1)S/C(=C\c1ccccc1)C(=O)N2c1ccccc1 (stereo not drawn)	i	i	i	i	i	i	nt	nt	nt	nt	nt	nt
Cc1cc(C(=O)NP(=O)(N2CC(C)OC(C)C2)N2CC(C)OC(C)C2)c(C)n1C1CC1 (stereo not drawn)	i	i	i	i	i	i	nt	nt	nt	nt	nt	nt
COc1ccc(N(CC(=O)NC2CCCCC2)C(=O)CCCC(=O)Nc2ccccn2)c(OC)c1	i	i	i	84	i	i	nt	nt	nt	nt	nt	nt
OC(CNCc1ccccc1Cl)C(F)(F)F (stereo not drawn)	i	i	i	i	i	i	nt	nt	nt	nt	nt	nt
Cc1ccc(-n2nc3c(SCCN4CCOCC4)nnc(C)c3c2C)cc1	i	i	i	i	i	i	nt	nt	nt	nt	nt	nt
CC(=O)Nc1ccc(OCC(O)Cn2nc(C)c(C(C)=O)c2C)cc1 (stereo not drawn)	i	i	i	73	i	i	nt	nt	nt	nt	nt	nt
S=C(NCc1ccc2[nH]c3c(c2c1)CCCC3)Nc1ccccc1	i	i	49	i	i	i	nt	nt	nt	nt	nt	nt
CCN(CC)c1ccc(NC(=O)CC2Oc3ccccc3NC2=O)c(C)c1 (stereo not drawn)	i	i	i	i	i	i	nt	nt	nt	nt	nt	nt
O=[N+]([O-])c1ccc(COc2ccccc2/C=N/O)cc1	i	i	i	i	22.5	i	i	i	i	i	i	i	RGS4-Gao HTS=89.2
